# Publication PMC7862700, “An all-to-all approach to the identification of sequence-specific readers for epigenetic DNA modifications on cytosine”
# What was measured:
# Experiment in all cases: DAPPL (digital affinity profiling via proximity ligation, sequencing); 10 mM Tris-HCl pH 7.5, 50 mM NaCl, 1 mM DTT, 4% glycerol, room temperature, 30 min; GST-TFs on glutathione beads, 16-mer random dsDNA library, 0.1% formaldehyde crosslink after washing; high values mean tight binding
# Conditions in all cases: protein: recombinant; tags: N-terminal GST; dsDNA, one strand shown
# FLI1 = molecular target: T1, FLI1 (Homo sapiens, UniProt Q01543 1-452)
# T1 sequence: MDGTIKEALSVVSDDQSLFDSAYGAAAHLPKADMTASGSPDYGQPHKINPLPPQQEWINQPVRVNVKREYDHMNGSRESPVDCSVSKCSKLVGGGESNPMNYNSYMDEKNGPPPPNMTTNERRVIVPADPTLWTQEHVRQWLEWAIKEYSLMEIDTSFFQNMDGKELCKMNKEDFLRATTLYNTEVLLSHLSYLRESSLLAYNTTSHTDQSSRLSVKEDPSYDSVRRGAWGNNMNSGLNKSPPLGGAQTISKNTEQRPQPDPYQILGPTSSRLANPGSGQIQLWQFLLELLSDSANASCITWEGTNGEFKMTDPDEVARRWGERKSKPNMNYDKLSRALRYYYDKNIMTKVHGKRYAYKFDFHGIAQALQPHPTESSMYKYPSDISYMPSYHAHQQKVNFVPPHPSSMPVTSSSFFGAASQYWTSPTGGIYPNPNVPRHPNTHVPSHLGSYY
# Summary of the method: (§1)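 Human transcription factors carrying a GST fusion were produced in yeast, bound to glutathione beads, tagged with DNA barcodes and pooled together with a tag-only sample. Each pool was held with 200 nmole of a random double-stranded 16-mer DNA library in Tris/NaCl/DTT/glycerol buffer for 30 min at room temperature, then washed, crosslinked in 0.1% formaldehyde, proximity-ligated with BsaI/T4 ligase (1 h, 37 °C), PCR-amplified and sequenced on an Illumina NextSeq500. Binding signal is the read frequency of each hexamer for a given factor divided by its frequency in the tag-only sample.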
# ELK1 = molecular target: T2, ELK1 (Homo sapiens, UniProt P19419 1-428)
# T2 sequence: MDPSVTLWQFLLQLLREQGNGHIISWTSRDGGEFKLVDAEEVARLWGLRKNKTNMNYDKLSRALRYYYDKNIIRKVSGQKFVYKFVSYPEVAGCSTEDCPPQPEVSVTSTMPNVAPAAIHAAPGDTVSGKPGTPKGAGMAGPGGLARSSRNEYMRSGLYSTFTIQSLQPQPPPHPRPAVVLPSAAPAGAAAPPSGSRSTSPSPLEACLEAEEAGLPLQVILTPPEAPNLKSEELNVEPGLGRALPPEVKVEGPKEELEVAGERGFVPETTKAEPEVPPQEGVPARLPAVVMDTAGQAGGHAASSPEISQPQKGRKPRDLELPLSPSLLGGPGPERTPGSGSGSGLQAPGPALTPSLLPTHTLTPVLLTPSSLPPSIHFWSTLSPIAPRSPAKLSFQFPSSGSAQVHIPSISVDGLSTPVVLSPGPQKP
# Summary of the method: as §1
# GABPA = molecular target: T3, GABPA (Homo sapiens, UniProt Q06546 1-454)
# T3 sequence: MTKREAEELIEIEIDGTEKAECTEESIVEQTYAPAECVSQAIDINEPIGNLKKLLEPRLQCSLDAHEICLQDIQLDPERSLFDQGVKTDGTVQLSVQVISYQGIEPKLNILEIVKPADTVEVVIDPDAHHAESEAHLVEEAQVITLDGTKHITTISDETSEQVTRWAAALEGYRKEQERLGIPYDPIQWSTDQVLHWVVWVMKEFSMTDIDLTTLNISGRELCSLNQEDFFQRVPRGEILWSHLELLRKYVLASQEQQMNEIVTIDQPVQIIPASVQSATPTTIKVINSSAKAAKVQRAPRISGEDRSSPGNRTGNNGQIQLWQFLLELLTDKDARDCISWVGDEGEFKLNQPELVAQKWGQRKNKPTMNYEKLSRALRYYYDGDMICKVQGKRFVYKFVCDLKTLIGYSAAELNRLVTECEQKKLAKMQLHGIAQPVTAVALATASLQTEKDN
# Summary of the method: as §1
# ERG = molecular target: T4, ERG (Homo sapiens, UniProt P11308 1-479)
# T4 sequence: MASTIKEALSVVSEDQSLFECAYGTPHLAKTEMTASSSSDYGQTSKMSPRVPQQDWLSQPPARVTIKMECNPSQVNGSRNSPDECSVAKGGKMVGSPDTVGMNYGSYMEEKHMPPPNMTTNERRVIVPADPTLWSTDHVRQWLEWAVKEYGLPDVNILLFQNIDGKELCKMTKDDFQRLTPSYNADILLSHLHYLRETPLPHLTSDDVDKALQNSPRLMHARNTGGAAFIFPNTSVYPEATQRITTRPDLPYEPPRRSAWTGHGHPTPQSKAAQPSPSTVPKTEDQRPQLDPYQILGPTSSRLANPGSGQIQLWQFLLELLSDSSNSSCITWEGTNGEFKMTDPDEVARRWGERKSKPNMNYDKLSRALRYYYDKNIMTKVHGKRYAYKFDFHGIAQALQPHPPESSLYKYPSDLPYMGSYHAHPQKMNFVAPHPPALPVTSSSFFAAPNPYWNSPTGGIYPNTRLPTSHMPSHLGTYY
# Summary of the method: as §1
# ELF1 = ELF1 (Homo sapiens, UniProt P32519 1-619)
# Chain of ELF1 (P32519 whole entry): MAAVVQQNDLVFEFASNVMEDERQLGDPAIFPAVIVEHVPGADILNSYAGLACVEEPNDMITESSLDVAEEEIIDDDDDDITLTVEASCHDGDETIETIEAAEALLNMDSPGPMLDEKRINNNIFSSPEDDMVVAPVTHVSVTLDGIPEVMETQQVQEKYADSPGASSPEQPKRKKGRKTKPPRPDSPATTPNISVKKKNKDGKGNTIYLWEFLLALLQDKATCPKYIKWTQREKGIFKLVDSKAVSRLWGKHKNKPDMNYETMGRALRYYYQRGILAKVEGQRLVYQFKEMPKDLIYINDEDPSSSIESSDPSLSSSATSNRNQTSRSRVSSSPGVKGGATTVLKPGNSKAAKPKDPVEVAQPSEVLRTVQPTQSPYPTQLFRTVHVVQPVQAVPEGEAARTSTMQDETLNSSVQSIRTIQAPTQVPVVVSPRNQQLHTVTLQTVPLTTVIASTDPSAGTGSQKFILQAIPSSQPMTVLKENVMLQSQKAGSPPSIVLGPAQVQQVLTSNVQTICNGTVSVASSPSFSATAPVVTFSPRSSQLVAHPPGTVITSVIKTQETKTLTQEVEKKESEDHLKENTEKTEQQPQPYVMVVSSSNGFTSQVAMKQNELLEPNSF
# Summary of the method: as §1
# EHF = molecular target: T5, EHF (Homo sapiens, UniProt Q9NZC4 1-300)
# T5 sequence: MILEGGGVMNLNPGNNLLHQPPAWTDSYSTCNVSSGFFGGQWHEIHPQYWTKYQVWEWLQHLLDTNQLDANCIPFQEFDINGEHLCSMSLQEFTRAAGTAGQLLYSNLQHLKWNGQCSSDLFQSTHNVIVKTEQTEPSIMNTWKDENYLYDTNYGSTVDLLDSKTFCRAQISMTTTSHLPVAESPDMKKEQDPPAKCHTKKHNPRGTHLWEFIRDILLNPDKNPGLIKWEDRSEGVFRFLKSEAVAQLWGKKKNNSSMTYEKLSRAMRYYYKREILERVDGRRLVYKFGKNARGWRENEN
# Summary of the method: as §1
# SPIB = SPIB (Homo sapiens, UniProt Q01892 1-262)
# Chain of SPIB (Q01892 whole entry): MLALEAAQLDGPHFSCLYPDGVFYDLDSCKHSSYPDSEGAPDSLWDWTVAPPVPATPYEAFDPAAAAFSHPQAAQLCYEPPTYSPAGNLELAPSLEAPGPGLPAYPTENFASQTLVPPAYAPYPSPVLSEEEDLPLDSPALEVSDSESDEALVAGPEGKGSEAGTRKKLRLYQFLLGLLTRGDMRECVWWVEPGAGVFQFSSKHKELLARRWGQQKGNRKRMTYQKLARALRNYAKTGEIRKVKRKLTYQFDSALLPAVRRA
# Summary of the method: as §1
# ELK3 = molecular target: T6, ELK3 (Homo sapiens, UniProt P41970 1-407)
# T6 sequence: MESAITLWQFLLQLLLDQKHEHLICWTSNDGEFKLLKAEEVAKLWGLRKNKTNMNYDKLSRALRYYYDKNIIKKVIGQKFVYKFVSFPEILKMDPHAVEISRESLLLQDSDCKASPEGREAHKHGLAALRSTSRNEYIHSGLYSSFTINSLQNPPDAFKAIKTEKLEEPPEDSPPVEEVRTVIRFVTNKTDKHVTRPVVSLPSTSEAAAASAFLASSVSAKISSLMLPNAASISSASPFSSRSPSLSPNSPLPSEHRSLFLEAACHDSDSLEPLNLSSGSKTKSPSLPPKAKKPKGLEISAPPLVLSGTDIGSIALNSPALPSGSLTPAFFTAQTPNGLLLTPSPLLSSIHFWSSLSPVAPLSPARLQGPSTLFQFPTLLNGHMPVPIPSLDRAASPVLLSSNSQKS
# Summary of the method: as §1
# FEV = molecular target: T7, FEV (Homo sapiens, UniProt Q99581 1-238)
# T7 sequence: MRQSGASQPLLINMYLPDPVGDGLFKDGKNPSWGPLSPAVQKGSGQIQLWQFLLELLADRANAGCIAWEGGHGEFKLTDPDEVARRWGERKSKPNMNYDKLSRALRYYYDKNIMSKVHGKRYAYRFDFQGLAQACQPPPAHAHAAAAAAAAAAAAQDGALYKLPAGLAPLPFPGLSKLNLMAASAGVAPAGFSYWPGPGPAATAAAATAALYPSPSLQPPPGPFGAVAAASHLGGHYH
# Summary of the method: as §1
# ETV5 = ETV5 (Homo sapiens, UniProt P41161 1-510)
# Chain of ETV5 (P41161 whole entry): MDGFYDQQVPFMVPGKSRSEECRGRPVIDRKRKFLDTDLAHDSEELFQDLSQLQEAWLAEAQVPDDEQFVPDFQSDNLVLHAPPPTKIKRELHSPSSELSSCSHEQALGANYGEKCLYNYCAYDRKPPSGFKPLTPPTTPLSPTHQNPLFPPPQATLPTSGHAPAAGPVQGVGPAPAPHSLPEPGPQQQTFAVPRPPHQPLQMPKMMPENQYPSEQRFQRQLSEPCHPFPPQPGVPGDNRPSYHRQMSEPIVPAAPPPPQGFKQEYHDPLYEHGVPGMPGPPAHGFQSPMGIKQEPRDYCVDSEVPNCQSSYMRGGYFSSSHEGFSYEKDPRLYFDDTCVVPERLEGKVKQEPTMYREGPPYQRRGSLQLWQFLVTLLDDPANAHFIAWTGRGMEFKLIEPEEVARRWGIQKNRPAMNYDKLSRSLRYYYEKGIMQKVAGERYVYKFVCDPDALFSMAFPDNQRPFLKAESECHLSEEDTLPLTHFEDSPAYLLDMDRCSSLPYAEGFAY
# Summary of the method: as §1
# SPIC = molecular target: T8, SPIC (Homo sapiens, UniProt Q8N5J4 1-248)
# T8 sequence: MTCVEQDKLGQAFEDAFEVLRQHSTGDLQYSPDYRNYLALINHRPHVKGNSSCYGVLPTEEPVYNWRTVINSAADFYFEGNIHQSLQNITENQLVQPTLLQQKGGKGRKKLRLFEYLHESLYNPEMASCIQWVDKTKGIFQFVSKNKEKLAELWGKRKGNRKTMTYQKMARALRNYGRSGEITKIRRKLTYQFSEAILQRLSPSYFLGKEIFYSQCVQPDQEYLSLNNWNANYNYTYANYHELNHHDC
# Summary of the method: as §1
# ELF4 = ELF4 (Homo sapiens, UniProt Q99607 1-663)
# Chain of ELF4 (Q99607 whole entry): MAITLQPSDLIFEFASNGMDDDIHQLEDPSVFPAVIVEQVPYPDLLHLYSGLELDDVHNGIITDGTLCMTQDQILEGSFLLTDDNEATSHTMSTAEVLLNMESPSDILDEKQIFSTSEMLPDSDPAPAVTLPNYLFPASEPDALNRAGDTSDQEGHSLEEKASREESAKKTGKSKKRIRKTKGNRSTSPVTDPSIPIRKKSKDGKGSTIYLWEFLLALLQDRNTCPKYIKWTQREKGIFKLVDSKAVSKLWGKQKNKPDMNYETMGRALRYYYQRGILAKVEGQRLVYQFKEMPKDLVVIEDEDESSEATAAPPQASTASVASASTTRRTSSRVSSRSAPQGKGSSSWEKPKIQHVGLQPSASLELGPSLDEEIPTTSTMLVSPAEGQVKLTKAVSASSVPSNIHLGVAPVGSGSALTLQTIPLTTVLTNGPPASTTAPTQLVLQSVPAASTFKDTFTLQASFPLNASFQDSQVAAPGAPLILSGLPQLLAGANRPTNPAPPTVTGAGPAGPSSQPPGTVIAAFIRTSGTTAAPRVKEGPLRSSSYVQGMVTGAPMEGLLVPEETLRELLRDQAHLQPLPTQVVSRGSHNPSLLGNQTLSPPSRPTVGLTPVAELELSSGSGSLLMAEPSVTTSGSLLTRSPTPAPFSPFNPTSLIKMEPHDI
# Summary of the method: as §1
# ETV1 = ETV1 (Homo sapiens, UniProt P50549 1-477)
# Chain of ETV1 (P50549 whole entry): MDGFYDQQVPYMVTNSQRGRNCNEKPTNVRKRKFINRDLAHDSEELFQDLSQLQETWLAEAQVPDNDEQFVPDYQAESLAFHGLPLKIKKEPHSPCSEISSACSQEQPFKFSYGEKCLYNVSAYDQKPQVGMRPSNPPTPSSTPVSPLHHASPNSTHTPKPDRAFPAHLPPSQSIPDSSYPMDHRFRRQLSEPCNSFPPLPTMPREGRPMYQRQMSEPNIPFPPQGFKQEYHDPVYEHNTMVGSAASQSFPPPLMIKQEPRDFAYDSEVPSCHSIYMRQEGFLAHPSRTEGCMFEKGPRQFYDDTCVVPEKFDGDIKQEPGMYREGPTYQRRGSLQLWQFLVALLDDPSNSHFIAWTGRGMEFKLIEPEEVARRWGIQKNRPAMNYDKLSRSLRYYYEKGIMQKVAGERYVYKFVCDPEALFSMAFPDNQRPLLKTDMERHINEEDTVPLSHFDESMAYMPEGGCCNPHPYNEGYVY
# Summary of the method: as §1
# ERF = molecular target: T9, ERF (Homo sapiens, UniProt P50548 1-548)
# T9 sequence: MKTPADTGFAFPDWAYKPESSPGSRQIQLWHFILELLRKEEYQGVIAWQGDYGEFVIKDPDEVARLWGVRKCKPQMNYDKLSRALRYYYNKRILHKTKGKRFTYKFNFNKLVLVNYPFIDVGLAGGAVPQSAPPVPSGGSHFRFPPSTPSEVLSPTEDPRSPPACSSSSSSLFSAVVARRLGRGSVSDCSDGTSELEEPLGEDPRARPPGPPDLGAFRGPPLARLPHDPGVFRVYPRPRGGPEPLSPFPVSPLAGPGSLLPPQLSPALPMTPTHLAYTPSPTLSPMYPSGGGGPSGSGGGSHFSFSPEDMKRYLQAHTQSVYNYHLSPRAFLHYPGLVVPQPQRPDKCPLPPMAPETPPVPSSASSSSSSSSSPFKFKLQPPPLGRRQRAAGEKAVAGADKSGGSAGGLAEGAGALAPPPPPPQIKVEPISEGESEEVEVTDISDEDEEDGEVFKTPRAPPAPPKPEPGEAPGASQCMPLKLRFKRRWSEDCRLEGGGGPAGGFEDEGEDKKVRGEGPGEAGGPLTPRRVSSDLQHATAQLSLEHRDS
# Summary of the method: as §1
# ETV3L = molecular target: T10, ETV3L (Homo sapiens, UniProt Q6ZN32 1-361)
# T10 sequence: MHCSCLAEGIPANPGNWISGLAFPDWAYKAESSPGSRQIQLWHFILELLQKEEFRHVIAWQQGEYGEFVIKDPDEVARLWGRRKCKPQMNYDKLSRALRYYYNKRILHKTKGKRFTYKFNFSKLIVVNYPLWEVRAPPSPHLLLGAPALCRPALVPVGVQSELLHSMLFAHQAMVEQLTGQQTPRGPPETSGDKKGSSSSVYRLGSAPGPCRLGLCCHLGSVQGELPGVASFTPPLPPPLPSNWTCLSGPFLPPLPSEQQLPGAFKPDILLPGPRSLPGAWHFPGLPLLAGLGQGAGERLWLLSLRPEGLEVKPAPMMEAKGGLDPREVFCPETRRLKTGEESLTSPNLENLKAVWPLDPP
# Summary of the method: as §1
# ETS2 = molecular target: T11, ETS2 (Homo sapiens, UniProt P15036 1-469)
# T11 sequence: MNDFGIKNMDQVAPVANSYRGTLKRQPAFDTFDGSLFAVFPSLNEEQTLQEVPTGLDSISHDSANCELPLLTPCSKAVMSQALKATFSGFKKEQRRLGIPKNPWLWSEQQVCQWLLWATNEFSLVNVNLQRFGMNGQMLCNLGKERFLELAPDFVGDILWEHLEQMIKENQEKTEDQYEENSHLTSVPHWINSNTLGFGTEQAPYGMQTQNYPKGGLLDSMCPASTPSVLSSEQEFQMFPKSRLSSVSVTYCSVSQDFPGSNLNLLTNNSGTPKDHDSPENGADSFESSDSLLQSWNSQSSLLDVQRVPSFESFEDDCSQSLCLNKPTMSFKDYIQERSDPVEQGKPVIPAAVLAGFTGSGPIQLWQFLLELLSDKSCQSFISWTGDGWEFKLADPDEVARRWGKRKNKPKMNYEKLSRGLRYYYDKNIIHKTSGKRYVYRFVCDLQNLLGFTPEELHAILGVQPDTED
# Summary of the method: as §1
# SPDEF = molecular target: T12, SPDEF (Homo sapiens, UniProt O95238 1-335)
# T12 sequence: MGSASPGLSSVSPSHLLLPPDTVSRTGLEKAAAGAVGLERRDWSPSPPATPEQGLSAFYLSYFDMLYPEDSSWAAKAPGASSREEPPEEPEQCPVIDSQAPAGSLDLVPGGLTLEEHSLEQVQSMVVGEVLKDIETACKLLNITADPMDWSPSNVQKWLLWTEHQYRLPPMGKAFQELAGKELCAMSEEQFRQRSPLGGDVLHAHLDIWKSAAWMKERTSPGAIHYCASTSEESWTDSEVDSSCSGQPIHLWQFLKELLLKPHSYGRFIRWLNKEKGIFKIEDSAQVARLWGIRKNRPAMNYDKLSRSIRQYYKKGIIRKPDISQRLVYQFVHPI
# Summary of the method: as §1
# ETV3 = molecular target: T13, ETV3 (Homo sapiens, UniProt P41162-2 1-143)
# T13 sequence: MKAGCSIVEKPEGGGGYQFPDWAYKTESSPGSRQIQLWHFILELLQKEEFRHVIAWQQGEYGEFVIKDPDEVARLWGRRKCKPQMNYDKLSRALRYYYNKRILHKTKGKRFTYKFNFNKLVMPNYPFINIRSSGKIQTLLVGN
# Summary of the method: as §1
sequence,measurement,setting,value
CGGCCT,binding signal,FLI1,"1.22 fold enrichment (6-mer frequency, TF over GST control)"
same,binding signal,ELK1,"1.15 fold enrichment (6-mer frequency, TF over GST control)"
same,binding signal,GABPA,"1.16 fold enrichment (6-mer frequency, TF over GST control)"
same,binding signal,ERG,"1.17 fold enrichment (6-mer frequency, TF over GST control)"
same,binding signal,ELF1,"1.1 fold enrichment (6-mer frequency, TF over GST control)"
same,binding signal,EHF,"1.08 fold enrichment (6-mer frequency, TF over GST control)"
same,binding signal,SPIB,"1.02 fold enrichment (6-mer frequency, TF over GST control)"
same,binding signal,ELK3,"1.13 fold enrichment (6-mer frequency, TF over GST control)"
same,binding signal,FEV,"1.17 fold enrichment (6-mer frequency, TF over GST control)"
same,binding signal,ETV5,"1.14 fold enrichment (6-mer frequency, TF over GST control)"
same,binding signal,SPIC,"1.14 fold enrichment (6-mer frequency, TF over GST control)"
same,binding signal,ELF4,"1.12 fold enrichment (6-mer frequency, TF over GST control)"
same,binding signal,ETV1,"1.05 fold enrichment (6-mer frequency, TF over GST control)"
same,binding signal,ERF,"1.06 fold enrichment (6-mer frequency, TF over GST control)"
same,binding signal,ETV3L,"1.07 fold enrichment (6-mer frequency, TF over GST control)"
same,binding signal,ETS2,"1.06 fold enrichment (6-mer frequency, TF over GST control)"
same,binding signal,SPDEF,"1.12 fold enrichment (6-mer frequency, TF over GST control)"
same,binding signal,ETV3,"1.18 fold enrichment (6-mer frequency, TF over GST control)"
